Compound activity (PubChem)
Rv3671c protease – Rv3671c (M. tuberculosis) protease inhibition. P9WHR9. 320,000 compounds, 0.048% hits. AID 2606. inhibition, % at 5.96 µM; in the data active means inhibition above about 38%;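 further: extracellular domain of Rv3671c used as enzyme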
Target sequence (P9WHR9 whole entry, looked up, the tested form may be a part): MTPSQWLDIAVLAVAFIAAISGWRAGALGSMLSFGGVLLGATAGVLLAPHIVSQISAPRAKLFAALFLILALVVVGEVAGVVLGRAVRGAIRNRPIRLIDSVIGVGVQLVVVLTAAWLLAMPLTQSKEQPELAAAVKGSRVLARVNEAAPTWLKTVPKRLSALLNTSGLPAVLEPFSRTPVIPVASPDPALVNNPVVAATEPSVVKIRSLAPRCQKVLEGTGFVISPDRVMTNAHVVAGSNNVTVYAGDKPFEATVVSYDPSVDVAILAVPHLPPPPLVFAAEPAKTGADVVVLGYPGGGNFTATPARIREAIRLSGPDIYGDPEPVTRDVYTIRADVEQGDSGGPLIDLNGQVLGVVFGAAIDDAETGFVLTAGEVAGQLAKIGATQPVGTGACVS
UGM FP inh – Mtb UDP-galactopyranose mutase inhibition; inhibition, % at 10 µM; P9WIQ1; purified UGM, fluorescence polarization probe displacement; 320,000 compounds, 0.06% hits; in the data active means inhibition above about 10%, passing the limit was not always enough
RecA intein inh – blocks M. tuberculosis RecA intein splicing; P9WHJ3; cell-free RecA intein splicing, fluorescence; inhibition, % (concentration not given with the values); 290,000 compounds, 0.75% hits; AID 2221; in the data active means inhibition above about 30%
PriA SSB inh – inhibitors of Klebsiella pneumoniae PriA binding to SSB C-terminal tail; inhibition, % at 33 µM; 430,000 compounds, 0.6% hits; AlphaScreen SSBct-PriA binding, biotinylated peptide; AID 1272365; in the data active means inhibition mostly above about 37%, no sharp cut-off; inactive means mostly below about 20%
Mtb betalactam – beta-lactam sensitization of Mtb H37Rv. M. tuberculosis H37Rv growth with meropenem, percent inhibition. inhibition, % at 25 µM. 330,000 compounds, 0.27% hits;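 further: growth measured after seven days incubation then overnight dye step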
GFP chromophore – counter-screen GFP chromophore formation inhibition | 2,100 compounds, 83% hits | EC50, µM | shares compounds with RecA intein inh | cell-free GFP chromophore formation, fluorescence
Numbers stand for hits; . = inactive; ? = inconclusive; / = no result shown. Most compounds without a hit are left out; they make up all but 1.1% or so of the library. Unless noted, how the calls were made is not given here.

SMILES | Rv3671c protease | UGM FP inh | RecA intein inh | PriA SSB inh | Mtb betalactam | GFP chromophore
Cc1ccc(NC(=O)c2cccc(N3C(=O)C4C5C=CC(C5)C4C3=O)c2)cc1C (stereo unspecified) | / | . | . | . | . | /
CCOc1cc(C(=O)Nc2sc3c(c2C(N)=O)CCN(CC)C3)cc(OCC)c1OCC | / | / | / | . | / | /
CC(=O)c1cnc(N(C)C)s1 | . | . | . | . | . | /
Cc1ccc(S(=O)(=O)N2CCOCC2)cc1NC(=O)CNCc1ccccc1Cl | / | / | / | . | / | /
O=C(CCl)N(Cc1ccccc1)c1ccccc1 | . | . | 73.5 | . | . | 23.6
CC(=O)NC1=NN(c2ccccc2)C(=O)C1 | . | . | 82.1 | . | . | 36.1
COc1cc(/C=N/NC(=O)CC2(C)OCCCO2)ccc1OCc1ccccc1 | . | . | 39.4 | / | . | 3.11
Cc1ccc(NC2=C(Cl)C(=O)OC2OC(=O)c2ccco2)c(C)c1 (stereo unspecified) | . | . | / | . | ? | /
Cc1cccc(N(Cc2ccccc2)C(=O)CCl)c1 | / | / | 57.6 | . | / | 9.89
CCn1nc(C(=O)Nc2ccc(Cl)cc2C(=O)c2ccccc2Cl)cc1C | / | / | / | . | / | /
CS(=O)(=O)c1cccc(-c2nnc(NC(=O)c3ccccc3Cl)o2)c1 | / | / | / | . | / | /
COc1ccccc1Oc1c(C)oc2cc(OC(=O)c3ccco3)ccc2c1=O | . | . | / | . | . | /
Cc1c(C(N)=O)c(-c2ccccc2)nn1-c1ccccc1 | . | . | . | . | . | /
CCOc1ccc(-c2[nH]nc3c2C(c2ccc(O)cc2)C(C#N)=C(N)O3)cc1 (stereo unspecified) | . | . | 62.5 | . | . | 14.7
N#C/C(=C/c1cccn1-c1cccc(C(=O)O)c1)c1ccc(F)cc1 | / | / | 44.8 | . | / | .
CCn1cccc(-c2nnc(SCC(=O)Nc3nc4ccc(C)cc4s3)n2C)c1=O | / | / | / | . | / | /
COc1ccc(C2CC(c3cccs3)=NN2C(=O)CCl)cc1OC (stereo unspecified) | . | . | 77 | . | . | 4.5
Cc1cccnc1Sc1c([N+](=O)[O-])ncn1C | . | . | / | . | . | /
COC(=O)c1ccc(CSc2nc(-c3ccc4c(c3)OCO4)ccc2C#N)cc1 | / | / | / | . | / | /
COc1ccc(Cc2nc(=S)[nH][nH]2)cc1Br | . | . | / | . | . | /
COc1ccccc1Nc1cc2cc(Br)ccc2c(=O)[nH]1 | . | . | 46.8 | . | . | 7.77
Clc1ccc(OCc2nc3ccccc3[nH]2)cc1 | . | . | . | . | . | /
Cc1ccc(C=NNC(=O)c2nnn(-c3nonc3N)c2C(C)C)o1 | / | / | / | . | / | /
COc1ccc(C(=O)NN=C(Cc2ncc[nH]2)c2ccccc2)cc1 | / | / | / | . | / | /
N#CC1=C(N)Oc2n[nH]c(-c3ccccc3)c2C1c1ccncc1 (stereo unspecified) | . | . | 64.6 | . | . | 26.7
SMILES | Rv3671c protease | UGM FP inh | RecA intein inh | PriA SSB inh | Mtb betalactam | GFP chromophore
O=C1c2ccccc2C(=O)c2c1ncn2-c1ccccc1 | . | . | 36.9 | . | . | .
COc1ccc(OC)c(Nc2cc3ccccc3c(=O)[nH]2)c1 | . | . | 82.9 | . | . | 1.85
O=C(Nc1nc(CC(=O)N2CCN(c3cccc(C(F)(F)F)c3)CC2)cs1)NC1CCCC1 | / | / | / | . | / | /
Cc1ccc(S(=O)(=O)CCC(=O)N=c2sc3cc([N+](=O)[O-])ccc3n2C)cc1 | / | / | / | . | / | /
C/C(=N\NC(=S)NC(C)C)c1ccccc1 | . | . | . | / | . | /
O=C(c1cc(C2CC2)on1)N1CCC(Oc2ncccc2Br)CC1 | / | / | / | . | / | /
COc1ccc(-c2cc(=O)n(-c3ccc([N+](=O)[O-])cc3)[nH]2)cc1 | . | . | 90.2 | . | . | 5.38
COc1cccc2c1C(=O)c1c(O)c3c(c(O)c1C2=O)CC(O)(C(C)=O)CC3OC1CC(O)C(O)C(C)O1 (stereo unspecified) | / | / | / | . | / | /
CN1c2ccccc2C(C)(C)[C@]12C=Cc1cc(O)ccc1O2 | . | . | / | . | . | /
COc1ccc(Nc2ccc3c(c2)=NC2(CCCCC2)[N+]=3[O-])cc1 | . | . | 79 | 65 | . | 10
O=C(O)c1ccc(NN=C/C=C/c2ccccc2[N+](=O)[O-])cc1 | / | / | / | . | / | /
O=C(NC1CCCC1)C(c1ccc(F)cc1)N(Cc1ccccc1Cl)C(=O)CCl (stereo unspecified) | . | . | 49.6 | . | . | .
CCOc1ccc(-n2c(C)cc(C(=O)CCl)c2C)cc1 | . | . | 48.3 | . | . | 27.9
CC1=NN(c2ccc(C)c(C)c2)C(=O)C1C(c1cccc(O)c1)C1C(=O)N(c2ccc(C)c(C)c2)N=C1C (stereo unspecified) | . | . | 95.3 | . | . | 0.905
CCOC(=O)c1cnc(N)nc1C(F)(F)F | . | . | 60.8 | . | . | .
CC1=CC(=Nc2c(C)n(C)n(-c3ccccc3)c2=O)C=CC1=O | . | . | 56.7 | / | . | 26.9
COC(=O)c1ccc(C(=O)OC)c(-n2c(=O)c3ccccc3c3ccccc3c2=O)c1 | . | . | 40 | . | . | 25
COc1cccc([C@@H]2c3c(oc4cc(C)c(C)cc4c3=O)C(=O)N2c2nccs2)c1OC | / | / | / | . | / | /
O=C(Nc1nc(CC(=O)N2CCN(C(c3ccccc3)c3ccccc3)CC2)cs1)C1CC1 | / | / | / | . | / | /
COc1ccc(Cn2ccnc2SCC(=O)Nc2ccc(C(C)=O)cc2)cc1 | / | / | / | . | / | /
COc1ccccc1-n1nnnc1SCC(=O)Nc1ccc(Cl)c(C(F)(F)F)c1 | / | / | / | . | / | /
Cc1ccc(-c2csc3nnc(SCc4ccc5c(c4)OCO5)n23)cc1 | / | / | / | . | / | /
O=[N+]([O-])c1cc(Cl)ccc1Sc1cccc2cccnc12 | . | . | . | . | . | /
COCCN(C(=O)CCl)C(C(=O)NC1CCCCC1)c1ccccc1C (stereo unspecified) | . | . | 46.6 | . | . | 25.6
CC1=Nc2cccc3cccc(c23)N1C | . | . | 77.9 | . | . | .
SMILES | Rv3671c protease | UGM FP inh | RecA intein inh | PriA SSB inh | Mtb betalactam | GFP chromophore
O=[N+]([O-])c1cc([N+](=O)[O-])c2cc3ccccc3nc2c1 | . | . | 93 | . | . | 4.9
Cc1[nH]nc2c1C1(CCN(C(=O)OCc3ccccc3)CC1)C(C#N)=C(N)O2 | . | . | 80.2 | . | . | 29.8
COc1ccccc1N1C(=O)Cc2ccccc2C1=O | . | . | 31 | . | . | 11
CS(=O)(=O)C1=NSC2=NC(=O)/C(=C\c3ccc(OC(=O)c4ccco4)cc3)C(=N)N21 | . | . | 35 | / | . | .
N#CC1=C(N)Oc2n[nH]c(-c3cccs3)c2C1c1cccs1 (stereo unspecified) | . | . | 79.3 | . | . | 10.7
O=C(COc1ccc(Cl)cc1)Nc1cnc(Oc2ccccc2)nc1 | / | / | / | . | / | /
N=c1c2c(-c3ccccc3)c(-c3ccccc3)n(Cc3ccco3)c2ncn1Cc1ccccc1 | . | . | 59.2 | . | . | 5.2
